Counter-ions that a name gives are not always drawn.
How the values were obtained:
U-2932 [1] = experiment: growth inhibition by drug alone (1 - RLU/untreated control) (fraction); higher = stronger inhibition; details: 177Lu-lilotomab satetraxetan 0 ug/ml
Outline: (§1)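 With or without 18 h pretreatment by a radiolabelled anti-CD37 antibody conjugate (~600 MBq/mg; 0.5 µg/ml RIVA, 1 µg/ml U-2932), RIVA and U-2932 cells were washed and plated at 3,000 cells/well. Pre-printed compound doses were 10/100 nM for RIVA and 10/1,000 nM for U-2932. Growth inhibition uses RealTime-Glo RLU relative to the untreated no-drug wells. The calculation is 1 − RLU/mean of 48 such wells per plate, with reads daily from day 3 after 1 h at 37°C.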

RIVA [2] = experiment: as above; details: 177Lu-lilotomab satetraxetan 0 ug/ml
Outline: as §1

U-2932 [3] = experiment: growth inhibition by drug plus 177Lu-lilotomab satetraxetan (1 - RLU/untreated control) (fraction); higher = stronger inhibition; details: 177Lu-lilotomab satetraxetan 1 ug/ml
Outline: as §1

RIVA [4] = experiment: as above; details: 177Lu-lilotomab satetraxetan 0.5 ug/ml
Outline: as §1

Structure (SMILES)	growth inhibition by drug alone (U-2932 [1]; 10 nM, time (day): 3)	growth inhibition by drug alone (U-2932 [1]; 10 nM, time (day): 4)	growth inhibition by drug alone (U-2932 [1]; 10 nM, time (day): 5)	growth inhibition by drug alone (U-2932 [1]; 10 nM, time (day): 6)	growth inhibition by drug alone (U-2932 [1]; 1000 nM, time (day): 3)	growth inhibition by drug alone (U-2932 [1]; 1000 nM, time (day): 4)	growth inhibition by drug alone (U-2932 [1]; 1000 nM, time (day): 5)	growth inhibition by drug alone (U-2932 [1]; 1000 nM, time (day): 6)	growth inhibition by drug alone (RIVA [2]; 10 nM, time (day): 3)	growth inhibition by drug alone (RIVA [2]; 10 nM, time (day): 4)	growth inhibition by drug alone (RIVA [2]; 10 nM, time (day): 5)	growth inhibition by drug alone (RIVA [2]; 10 nM, time (day): 6)	growth inhibition by drug alone (RIVA [2]; 100 nM, time (day): 3)	growth inhibition by drug alone (RIVA [2]; 100 nM, time (day): 4)	growth inhibition by drug alone (RIVA [2]; 100 nM, time (day): 5)	growth inhibition by drug alone (RIVA [2]; 100 nM, time (day): 6)	growth inhibition by drug plus 177Lu-lilotomab satetraxetan (U-2932 [3]; 10 nM, time (day): 3)	growth inhibition by drug plus 177Lu-lilotomab satetraxetan (U-2932 [3]; 10 nM, time (day): 4)	growth inhibition by drug plus 177Lu-lilotomab satetraxetan (U-2932 [3]; 10 nM, time (day): 5)	growth inhibition by drug plus 177Lu-lilotomab satetraxetan (U-2932 [3]; 10 nM, time (day): 6)	growth inhibition by drug plus 177Lu-lilotomab satetraxetan (U-2932 [3]; 1000 nM, time (day): 3)	growth inhibition by drug plus 177Lu-lilotomab satetraxetan (U-2932 [3]; 1000 nM, time (day): 4)	growth inhibition by drug plus 177Lu-lilotomab satetraxetan (U-2932 [3]; 1000 nM, time (day): 5)	growth inhibition by drug plus 177Lu-lilotomab satetraxetan (U-2932 [3]; 1000 nM, time (day): 6)	growth inhibition by drug plus 177Lu-lilotomab satetraxetan (RIVA [4]; 10 nM, time (day): 3)	growth inhibition by drug plus 177Lu-lilotomab satetraxetan (RIVA [4]; 10 nM, time (day): 4)	growth inhibition by drug plus 177Lu-lilotomab satetraxetan (RIVA [4]; 10 nM, time (day): 5)	growth inhibition by drug plus 177Lu-lilotomab satetraxetan (RIVA [4]; 10 nM, time (day): 6)	growth inhibition by drug plus 177Lu-lilotomab satetraxetan (RIVA [4]; 100 nM, time (day): 3)	growth inhibition by drug plus 177Lu-lilotomab satetraxetan (RIVA [4]; 100 nM, time (day): 4)	growth inhibition by drug plus 177Lu-lilotomab satetraxetan (RIVA [4]; 100 nM, time (day): 5)	growth inhibition by drug plus 177Lu-lilotomab satetraxetan (RIVA [4]; 100 nM, time (day): 6)
OC[C@H]1O[C@@H](n2cnc3c2N=CNC[C@H]3O)C[C@@H]1O [Pentostatin]	0.1	0.0372	-0.116	-0.114	-0.0219	-0.074	-0.147	-0.0984	0.0173	-0.0212	-0.109	-0.624	-0.427	-0.321	-0.314	-0.387	-0.00817	0.056	0.0512	0.0351	0.0728	0.0721	0.118	0.207	0.472	0.557	0.557	0.555	0.399	0.488	0.5	0.513
CCOC(=O)C1=C[C@]2(CC)CCCN3CCc4c(n1c1ccccc41)[C@@H]32 [Vinpocetine (Cavinton)]	-0.0944	-0.0619	-0.0289	0.127	0.0303	0.0355	0.0149	0.00297	-0.107	-0.13	-0.129	-0.167	0.0294	-0.03	-0.0621	-0.112	-0.0659	-0.0355	-0.00313	0.159	0.000715	0.0172	0.0304	0.134	0.457	0.533	0.549	0.545	0.362	0.396	0.4	0.377
CC(C)C[C@@H](C(=O)N[C@H](C(=O)OC1CCCC1)c1ccccc1)[C@H](O)C(=O)NO [Tosedostat (CHR2797)]	0.0666	0.0228	-0.0512	-0.123	-0.142	-0.112	-0.102	-0.0781	0.0304	0.0133	0.000967	-0.0544	-0.208	-0.212	-0.221	-0.3	0.00927	0.0682	0.108	0.162	-0.0889	-0.0223	0.0204	0.176	0.571	0.596	0.613	0.62	0.559	0.591	0.602	0.604
COc1ccc(-c2oc3cc(OC)ccc3c2C(=O)c2ccc(C#N)cc2)cc1	0.084	0.0751	0.0436	-0.022	-0.0181	0.0261	-0.052	-0.253	-0.046	-0.0513	-0.124	-0.374	-0.0825	-0.0731	-0.0858	-0.201	-0.0286	-0.00458	0.0392	0.0337	-0.0968	0.0212	0.0134	0.0408	0.441	0.559	0.571	0.572	0.391	0.503	0.507	0.483
CCCC(=O)[O-].[Na+] [Sodium butyrate]	-0.0432	-0.057	-0.0778	-0.0762	-0.0747	-0.0522	-0.0783	-0.149	-0.23	-0.252	-0.304	-0.546	-0.245	-0.343	-0.3	-0.374	-0.0586	-0.0574	-0.0479	-0.015	-0.0238	0.0387	0.0442	0.139	0.36	0.484	0.502	0.51	0.431	0.486	0.506	0.493
Cc1ccc(NC(=O)c2ccc(CN3CC[C@H](N(C)C)C3)c(C(F)(F)F)c2)cc1Nc1nccc(-c2cncnc2)n1 [Bafetinib (INNO-406)]	0.0934	0.0624	-0.0124	0.0553	0.0275	-0.0147	-0.073	0.062	0.236	0.204	0.191	0.188	-0.279	-0.213	-0.225	-0.275	0.0136	0.0566	0.138	0.239	0.00697	0.00776	0.0531	0.226	0.594	0.623	0.652	0.658	0.392	0.503	0.513	0.535
Nc1ccccc1NC(=O)c1ccc(CNc2nccc(-c3cccnc3)n2)cc1 [Mocetinostat (MGCD0103)]	0.00982	0.0102	0.0298	0.152	0.868	0.878	0.889	0.91	-0.0534	-0.0971	-0.0989	-0.142	0.358	0.254	0.208	0.152	-0.0242	-0.00346	0.0145	0.11	0.876	0.893	0.907	0.934	0.466	0.553	0.579	0.576	0.681	0.692	0.705	0.7
O=C(Nc1ncc([N+](=O)[O-])s1)c1ccc([N+](=O)[O-])c(Cl)c1	0.119	0.0794	0.00802	0.0242	0.153	0.14	0.0538	0.129	0.137	0.114	0.0837	0.0697	-0.0662	-0.0483	-0.0824	-0.14	0.064	0.0915	0.164	0.259	0.142	0.136	0.179	0.3	0.666	0.663	0.69	0.688	0.605	0.655	0.669	0.679
CN(C)CCOc1ccc(/C(=C(/CCCl)c2ccccc2)c2ccccc2)cc1 [Toremifene Citrate (Fareston, Acapodene)]	0.147	0.112	-0.00292	-0.0137	0.104	0.101	-0.00882	0.0143	0.218	0.188	0.166	-0.0195	0.0631	0.0479	0.00246	-0.0264	0.111	0.144	0.204	0.262	0.0949	0.116	0.163	0.312	0.724	0.722	0.729	0.733	0.696	0.711	0.713	0.72
C=CC(=O)N1CCC[C@@H](n2nc(-c3ccc(Oc4ccccc4)cc3)c3c(N)ncnc32)C1	0.341	0.519	0.583	0.634	0.502	0.623	0.729	0.832	0.676	0.716	0.705	0.642	0.897	0.908	0.915	0.923	0.46	0.56	0.568	0.6	0.639	0.723	0.791	0.845	0.764	0.828	0.848	0.853	0.872	0.9	0.919	0.934
CCNC(=O)c1noc(-c2cc(C(C)C)c(O)cc2O)c1-c1ccc(CN2CCOCC2)cc1	0.0556	0.0532	-0.00948	0.11	0.942	0.972	0.981	0.982	0.0724	-0.0275	-0.068	-0.156	0.971	0.977	0.978	0.975	0.117	0.0968	0.0861	0.245	0.936	0.973	0.981	0.984	0.398	0.414	0.469	0.516	0.982	0.988	0.988	0.988
C[C@@H](Oc1cc(-n2cnc3ccc(CN4CCN(C)CC4)cc32)sc1C(N)=O)c1ccccc1C(F)(F)F	0.444	0.458	0.438	0.516	0.94	0.961	0.973	0.981	0.364	0.265	0.248	0.223	0.944	0.961	0.967	0.969	0.423	0.489	0.536	0.644	0.926	0.959	0.975	0.982	0.759	0.799	0.824	0.853	0.943	0.964	0.974	0.981
CCN(CC)CCCC(C)Nc1nc(C)cc(Nc2ccc3nc(C)cc(N)c3c2)n1 (stereo not drawn)	0.0927	0.0716	-0.114	-0.134	0.0662	0.0733	-0.022	-0.107	-0.0541	-0.0225	-0.0658	-0.279	-0.31	-0.199	-0.249	-0.391	0.0413	0.106	0.161	0.181	0.092	0.11	0.165	0.255	0.572	0.606	0.627	0.625	0.489	0.538	0.548	0.545
COCC[n+]1c2c(n(Cc3cnccn3)c1C)C(=O)c1ccccc1C2=O	0.948	0.947	0.963	0.974	0.989	0.989	0.989	0.989	0.984	0.981	0.98	0.981	0.98	0.979	0.98	0.979	0.945	0.95	0.969	0.977	0.988	0.988	0.989	0.991	0.988	0.985	0.986	0.986	0.986	0.989	0.989	0.989
CCCCc1nc2cc(/C=C/C(=O)NO)ccc2n1CCN(CC)CC [SB939 (Pracinostat)]	0.0917	0.0424	-0.0359	-0.128	0.935	0.941	0.959	0.973	0.107	0.0736	0.0778	0.0437	0.513	0.435	0.418	0.353	0.0531	0.113	0.137	0.186	0.95	0.96	0.973	0.982	0.656	0.663	0.693	0.699	0.817	0.85	–	–

— the supplement of paper PMC6897291
